Screening results deposited in PubChem by Broad Institute.
This is a sample that favours compounds with a hit; in the whole collection about 2.4% have one here.
C diff HTS = C. difficile growth inhibition. Clostridium difficile clinical isolate growth, OD600, 24 h; hits give low values. growth activity, negative = inhibition, % at 16 µg/mL (by protocol). 0.25% of 86,000 active;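 active = mean growth activity at or below -80% and every replicate also at or below -80%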;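 also: 0% = DMSO wells and -100% = levofloxacin 16 µg/mL wells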
Pf Dd2 growth = blocks growth of Plasmodium falciparum Dd2 parasites. P. falciparum Dd2 growth, SYBR Green, 72 h; hits give low values. activity change, % at 10 µM. 2.3% of 94,000 active. AID 1159554; in the data active = activity change below about -80%
Active calls of the source: *; / = no result given; ! = repeats disagree.

SMILES	C diff HTS	Pf Dd2 growth
C[C@@H]1CCCCO[C@@H](CN(C)CC2CC2)[C@H](C)CN([C@H](C)CO)C(=O)c2cc(NC(=O)Nc3ccc(C(F)(F)F)cc3)ccc2O1	-9.3	-69.2
C[C@@H]1CCCCO[C@@H](CN(C)Cc2ccc(C(F)(F)F)cc2)[C@@H](C)CN([C@@H](C)CO)C(=O)c2cc(NC(=O)CCC(F)(F)F)ccc2O1	3.9	-45.3
COc1ccc(S(=O)(=O)N(C)C[C@H]2OCCCC[C@H](C)Oc3ccc(NS(=O)(=O)c4ccc(C)cc4)cc3C(=O)N([C@H](C)CO)C[C@H]2C)cc1	-0.7	-83.1*
C[C@H]1CCCCO[C@H](CN(C)CC2CCCCC2)[C@@H](C)CN([C@@H](C)CO)C(=O)c2cc(NC(=O)Cc3ccccc3)ccc2O1	20.5	-59.5
Cc1noc(C)c1S(=O)(=O)Nc1ccc2c(c1)C(=O)N([C@H](C)CO)C[C@@H](C)[C@@H](CN(C)C(=O)Nc1ccc(F)cc1)OCCCC[C@@H](C)O2	5.1	-84.8*
COc1ccc(S(=O)(=O)N(C)C[C@@H]2Oc3ccc(NC(=O)Nc4ccccc4)cc3CC(=O)N([C@H](C)CO)C[C@H]2C)cc1	-10.9	-17.6
Cc1noc(C)c1S(=O)(=O)N(C)C[C@H]1Oc2ccc(NS(=O)(=O)c3cn(C)cn3)cc2C(=O)N([C@H](C)CO)C[C@H]1C	-0.5	-44.3
COc1ccc2c3c(n(C)c2c1)[C@@H](CO)N(Cc1ccc2c(c1)OCO2)CC31CCN(C(=O)c2ccc3c(c2)OCO3)CC1	0.9	-76.0
Cn1cnc(S(=O)(=O)N[C@@H]2CC[C@H](CC(=O)Nc3ccccc3)O[C@@H]2CO)c1	-0.5	/
O=C(C[C@@H]1C=C[C@@H](NC(=O)CN2CCOCC2)[C@H](CO)O1)NCCc1ccccc1	-0.3	4.9
COc1ccc(CN(C)C[C@@H]2Oc3c(NC(=O)c4ccc(-c5nccs5)cc4)cccc3C(=O)N([C@H](C)CO)C[C@H]2C)cc1	-11.9	-84.4*
C[C@@H]1CN([C@H](C)CO)C(=O)c2cccc(NC(=O)Nc3cccc4ccccc34)c2O[C@@H]1CN(C)Cc1ccc(-c2ccccc2)cc1	/	14.6
COc1ccc(S(=O)(=O)Nc2ccc3c(c2)C(=O)N([C@@H](C)CO)C[C@@H](C)[C@@H](CN(C)C(=O)Nc2cccc4ccccc24)OCCCC[C@H](C)O3)cc1	/	-88.5*
CC(C)(C)S(=O)N1Cc2cc(C(=O)N[C@@H]3CCN(Cc4ccccc4)C3)nc(-c3cccc(C#CCC4CCCC4)c3)c2[C@H]1CCO (stereo partly drawn)	-5.0	-76.1
Cc1noc(C)c1S(=O)(=O)Nc1ccc2c(c1)C(=O)N([C@@H](C)CO)C[C@@H](C)[C@H](CN(C)C(=O)Nc1ccc(F)cc1)OCCCC[C@H](C)O2	7.7	-52.1
COc1ccc(S(=O)(=O)Nc2ccc3c(c2)C(=O)N([C@H](C)CO)C[C@@H](C)[C@H](CN(C)Cc2ccc(Cl)c(Cl)c2)OCCCC[C@@H](C)O3)cc1	/	-91.1*
COc1ccc(C#Cc2ccc([C@@H]3[C@H]4CN(Cc5ccccc5F)CCCCN4[C@H]3CO)cc2)cc1	-94.2*	-51.0
C[C@H]1CN([C@@H](C)CO)C(=O)c2cc(NC(=O)Nc3ccc4c(c3)OCO4)ccc2O[C@H]1CN(C)Cc1ccccc1	-5.9	28.4
CC(C)NC(=O)N(C)C[C@H]1Oc2ccc(NC(=O)CCC(F)(F)F)cc2CC(=O)N([C@@H](C)CO)C[C@H]1C	-1.1	12.2
C[C@H](CO)N1C[C@H](C)[C@@H](CN(C)Cc2ccc(-c3ccccc3)cc2)Oc2ccc(NC(=O)Nc3ccc4c(c3)OCO4)cc2CC1=O	79.0	-82.1*
Cc1ccc(S(=O)(=O)Nc2ccc3c(c2)C(=O)N([C@@H](C)CO)C[C@H](C)[C@H](CN(C)Cc2ccc(C(=O)Nc4ccccc4N)cc2)O3)cc1	-5.9	-71.7
CN1c2ccc(C#Cc3cccnc3)cc2[C@@H]2[C@@H](CCN2C(=O)C2CCCC2)[C@H]1CO	-14.3	-66.2
CO[C@@H]1CN(C)C(=O)c2cc(NC(=O)c3ccccc3F)ccc2OC[C@H](C)N(C(=O)c2ccccc2F)C[C@H]1C	/	-33.9
CCC(=O)N1CCC2(CC1)CN(C(C)=O)[C@@H](CO)c1[nH]c3cc(OC)ccc3c12	-4.0	0.7
COC(=O)C[C@H]1CC[C@H]2[C@@H](COC[C@@H](O)CN2S(=O)(=O)c2ccccc2C)O1	-2.2	-0.9
SMILES	C diff HTS	Pf Dd2 growth
C[C@H]1CN([C@@H](C)CO)C(=O)c2cccc(NC(=O)c3ccc(-c4nccs4)cc3)c2O[C@H]1CN(C)Cc1ccccc1	-1.4	-11.2
CCS(=O)(=O)Nc1ccc2c(c1)C(=O)N(C)C[C@H](OC)[C@@H](C)CN[C@H](C)CO2	-2.6	9.9
C[C@@H]1CN([C@@H](C)CO)S(=O)(=O)c2ccc(-c3ccc(F)cc3)cc2O[C@H]1CN(C)CC1CC1	3.6	-24.9
C[C@@H]1CN([C@@H](C)CO)C(=O)c2c(c3ccccc3n2C)-c2ccccc2CO[C@@H]1CN(C)C(=O)N[C@H](C)c1ccccc1	-6.4	-22.1
C[C@H]1CN([C@@H](C)CO)C(=O)Cc2cc(NC(=O)Nc3ccccc3)ccc2O[C@H]1CN(C)Cc1ccc(Oc2ccccc2)cc1	8.5	-5.8
COc1ccc(S(=O)(=O)Nc2ccc3c(c2)C(=O)N([C@H](C)CO)C[C@H](C)[C@@H](CN(C)S(=O)(=O)c2ccc(OC)cc2)O3)cc1	-2.7	-85.5*
CCCN(C)C[C@H]1OCCCC[C@@H](C)Oc2ccc(NS(=O)(=O)c3c(C)noc3C)cc2C(=O)N([C@@H](C)CO)C[C@H]1C	-1.8	-85.3*
C[C@H](CO)N1C[C@H](C)[C@@H](CN(C)C(=O)Nc2ccc3c(c2)OCO3)Oc2ccc(NC(=O)Nc3ccccc3)cc2CC1=O	5.3	-83.3*
CC(C)(C)[S@](=O)N1Cc2cc(C(=O)NC3CCC3)nc(-c3cccc(Br)c3)c2[C@@H]1CCO	3.7	-85.4*
COc1ccc(CN(C)C[C@H]2OCCCC[C@@H](C)Oc3ccc(NC(=O)Nc4ccc(C(F)(F)F)cc4)cc3C(=O)N([C@@H](C)CO)C[C@H]2C)cc1	-14.4	-87.5*
C[C@H](CO)N1C[C@H](C)[C@H](CN(C)Cc2ccc(C(F)(F)F)cc2)OCc2ccccc2-c2ccccc2C1=O	-1.1	-83.7*
C[C@@H]1CN([C@@H](C)CO)C(=O)c2cccc(NC(=O)c3ccc(-c4nccs4)cc3)c2O[C@@H]1CN(C)Cc1ccc(-c2ccccc2)cc1	66.0	-78.2
C[C@@H]1CN([C@H](C)CO)C(=O)c2cc(NC(=O)C3CCCCC3)ccc2O[C@@H](C)CCCCO[C@H]1CN(C)C(=O)Nc1ccc(F)cc1	1.2	-42.9
O=C(c1ccccc1F)N1C[C@H]2[C@@H](c3ccccc31)[C@@H](CO)N2Cc1ccc2c(c1)OCO2	13.0	-12.7
N#Cc1cccc(-c2ccc3c(c2)[C@H]2[C@H](CCN2C(=O)C2CCCCC2)[C@H](CO)N3)c1	-26.0	-12.3
C[C@@H]1CCCCO[C@@H](CN(C)CC2CC2)[C@H](C)CN([C@@H](C)CO)C(=O)c2cc(NC(=O)Nc3ccc(C(F)(F)F)cc3)ccc2O1	4.4	-55.5
COc1cccc(C#Cc2ccc([C@@H]3[C@H](C#N)N(C(=O)C4CCCC4)[C@H]3CO)cc2)c1	45.9	-60.2
COc1ccc(C#Cc2ccc3c(c2)[C@@H]2[C@@H](CCN2C(=O)C2CCCC2)[C@H](CO)N3)cc1	2.9	-84.2*
O=C(C[C@H]1CC[C@@H](NC(=O)C2CCOCC2)[C@@H](CO)O1)NCc1ccncc1	0.4	4.1
COc1cccc(S(=O)(=O)N(C)C[C@@H]2OCc3ccccc3-c3c(n(C)c4ccccc34)C(=O)N([C@@H](C)CO)C[C@@H]2C)c1	-6.7	-85.5*
C[C@H]1CN([C@@H](C)CO)C(=O)c2ccccc2-c2ccccc2CO[C@H]1CN(C)S(=O)(=O)c1cn(C)cn1	1.9	-11.3
OC[C@H]1[C@@H](c2ccc(C#CC3CC3)cc2)[C@@H]2CN(CCC(F)(F)F)CCCCN12	19.8	-75.8
C[C@@H]1CN([C@H](C)CO)C(=O)c2ccccc2-c2ccccc2CO[C@@H]1CN(C)Cc1ccc(Oc2ccccc2)cc1	15.9	-88.0*
